Compound activity (PubChem BioAssay)
KB-3-1 cytotox = KB-3-1 parental cell cytotoxicity | 1.4% of 400,000 active | KB-3-1 viability, CellTiter-Glo ATP luminescence, 72 h | AID 1347075 | Potency, µM (highest dose often 46.1 µM), hits mostly cytotoxic; note: nearly all actives have a fitted effect of over 60% in size
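Viability of parental KB-3-1 cells, measured by CellTiter-Glo luminescence, followed a 72 h incubation at 37 °C with pinned compounds in phenol-red-free DMEM containing 10% FBS.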
HT1080 IDH1KD tx = HT-1080 IDH1 knockdown cell toxicity (counter line); HT-1080 IDH1 knockdown viability, ATP luminescence, 48 h; Potency, µM (highest dose often 46.1 µM), for the others: at the highest dose activity, negative = toxicity, most hits filed as cytotoxic; 2% of 360,000 active; AID 686971;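 note: 0% = DMSO wells and -100% = cell-free medium wells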
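In this qHTS, HT-1080 cells depleted of IDH1 are exposed for 48 h at 37 °C to compound titrations. Toxicity is scored from CellTiter-Glo luminescence, with DMSO as full viability and medium alone as none.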
KB-V1 cytotox = KB-V1 MDR subline cytotoxicity | KB-V1 MDR cells viability, CellTiter-Glo, 72 h | Potency, µM (series often up to 46.1 µM), hits mostly cytotoxic | 3.4% of 400,000 active | AID 1347076; note: nearly all actives have a fitted effect of over 60% in size
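Luminescent ATP read-out (CellTiter-Glo, 10 min) measures survival of drug-selected KB-V1 MDR cells after 72 h, 37 degrees C compound exposure. Medium: phenol-red-free DMEM, 10% FBS. Values from fitted concentration-response curves.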
HT1080-NT tox = kills 2HG-producing HT-1080-NT fibrosarcoma cells | 1.6% of 360,000 active | AID 686970 | HT-1080-NT fibrosarcoma viability, CellTiter-Glo ATP luminescence, 48 h | Potency, µM (doses to about 46.1 µM), inactives show at the highest dose activity, negative = less viability, most hits filed as cytotoxic;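 note: NT is the 2HG producing partner of a matched IDH1 knockdown line; 0% = DMSO-treated cells and -100% = media-only wells without cells; nearly all actives have a fitted effect of over 55% in size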
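Toxicity toward the 2HG-producing NT line was scored as %Activity, normalised to DMSO and no-cell wells, from CellTiter-Glo luminescence after 48 hours' treatment.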
DT40 TDP1 CPT = growth inhibition of DT40 Tdp1-/-;hTDP1 cells with camptothecin (screen for TDP1 inhibitors). chicken DT40 Tdp1-/-;hTDP1 cells + 20 nM CPT, ATP luminescence, 48 h. Potency, µM (doses to about 46.2 µM), without a hit: at the top dose activity change, negative = growth inhibition, hits mostly inhibitors. 12% of 420,000 active. AID 686979; note: nearly all actives have a fitted effect of over 55% in size
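Cell growth measured by CellTiter-Glo luminescence after a minimum 48 h, 37 C compound exposure with 20 nM CPT in Tdp1-knockout DT40 cells stably expressing hTDP1, seeded 400/well; qHTS titration format.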
TDP1 cell noCPT = qHTS for Inhibitors of human tyrosyl-DNA phosphodiesterase 1 (TDP1): qHTS in cells in absence of CPT; DT40 Tdp1-/- hTDP1 cells, no CPT, ATP luminescence, 48 h; Potency, µM (series often up to 46.2 µM), without a hit: at the top dose activity change, negative = growth inhibition, hits mostly inhibitors; 15% of 420,000 active; note: nearly all actives have a fitted effect of over 55% in size
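Stably hTDP1-transfected Tdp1-null chicken DT40 cells were treated with library compounds minus camptothecin and grown for at least 48 hr at 37 °C, after which cellular ATP was quantified by luminescence.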
* = called active by the depositor; i = inactive; ? = inconclusive; . = no result given; [ ] = dose if it differs, or a comment. Sampled rows, rich in hits. Any-hit rate of the full collection: about 19%. Calls come from the whole dose curve; as a rule, active = well fitted curve in the direction sought with a large enough effect; inconclusive = small, poorly fitted or top-dose-only effect, or another doubt; inactive = no such curve, though single readings can be large; an effect the other way counts as inactive or inconclusive. Unless noted, % is set by controls: 0 for no effect and ±100 for the full control effect; potency is the fitted concentration of half-maximal effect.

SMILES	KB-3-1 cytotox	HT1080 IDH1KD tx	KB-V1 cytotox	HT1080-NT tox	DT40 TDP1 CPT	TDP1 cell noCPT
O=c1[nH]c(=S)c2n[nH]nc2[nH]1	i	.	?	.	7.6%	-23.0%
CC(=O)c1ccc(N2CCN(C(=O)c3ccc4[nH]c(C)c(C)c4c3)CC2)cc1	?	-9.9%	i	?	20.6µM*	16.4µM*
CCOc1cc(CNC(=O)NC2COc3ccc(OC)cc3C2)cc(OCC)c1OCC (configuration not stated)	i	.	i	.	?	?
COc1ccccc1CNC(=O)CN(C)Cc1ccc(SC)cc1	i	-22.8%	i	-11.8%	16.4µM*	23.1µM*
Cc1ccc2[nH]cc(C(=O)NCc3cccs3)c(=O)c2c1	i	2.7%[9.24 µM]	?	-26.1%	23.1µM*	23.1µM*
CC(=O)c1ccc(NC(=O)Nc2nnc(N3CCCC(C)C3)s2)cc1 (configuration not stated)	i	.	i	.	6.51µM*	18.4µM*
O=S(=O)(Nc1ccc(-c2ccc(N3CCCC3)nn2)cc1)c1cccc(C(F)(F)F)c1	i	.	i	.	?	?
CCN(CC1COc2ccccc2O1)C(=S)NC1CC2CCC1C2 (configuration not stated)	i	7.4%	?	16.4%	-5.5%	-2.8%
COc1ccc(CN2C(=O)c3cccnc3C2Nc2ccc(OC)c(Cl)c2)cc1 (configuration not stated)	i	-1.7%	14.6µM*	7.4%	-18.3%	-23.2%
CCc1ccc2oc(-c3ccc(NC(=O)c4cccc(Cl)c4Cl)cc3)nc2c1	?	.	i	.	?	?
CN1CCN(CCCNC(=O)c2ccc3c(c2)N(Cc2ccc(F)cc2)CCS3)CC1	i	?	i	-19.1%	16.4µM*	?
O=c1c(-c2ccc(Cl)cc2)nc2cnc(N3CCNCC3)nc2n1CCc1ccccc1	.	.	.	.	11.6µM*	18.4µM*
Cc1ccc(C(C)C)c(OCc2ccc(C(=O)Nc3ccc(S(N)(=O)=O)cc3C)o2)c1	i	.	i	.	?	?
COC(=O)[C@@H](Cc1ccccc1)NC(=O)Cn1cc(C)c(=O)[nH]c1=O	i	-1.0%	i	-2.9%	0.1%	3.0%
O=C(NNC1CC(c2ccccc2)=NN1C(=O)c1ccccc1)c1ccccc1 (configuration not stated)	i	-10.1%	?	-6.9%	25.9µM*	23.1µM*
Cc1ccc(CNC(=O)CN(c2ccc(Cl)cc2)S(C)(=O)=O)cc1	i	-3.3%	i	-0.4%	-14.1%	-13.2%
CCCC(=O)NC(NC(=S)Nc1ccc(N=Nc2ccccc2)cc1)C(Cl)(Cl)Cl (configuration not stated)	14.6µM*	18.4µM*	18.4µM*	?	5.17µM*	5.17µM*
COc1ccccc1Cn1c(C2CC(=O)N(c3ccccc3OC)C2)nc2ccccc21 (configuration not stated)	i	.	i	.	?	?
COc1ccc(F)c(CN2CCN(CCc3ccccc3)C(CCO)C2)c1 (configuration not stated)	i	-10.4%	?	-5.1%	-12.5%	-14.2%
CC(C)CC(C)c1cc(N)nc2nc3ccccc3n12 (configuration not stated)	i	-11.3%	?	-15.6%	?	?
CC(=O)c1ccc(NC(=O)CN(C)S(=O)(=O)c2cc3c(cc2C)NC(=O)CO3)cc1	i	.	i	.	-14.8%	?
Fc1ccc2ncc3c(-c4ccccc4)n[nH]c3c2c1	i	.	i	.	-4.4%	-15.2%
CCOCN(C(=O)Cn1c(CC(C)C)nc2ccccc21)c1c(C)cccc1CC	i	.	i	.	?	23.1µM*
O=C(Nc1nc(OCCN2CCCC2=O)cnc1/C=C\c1ccccc1)c1cc2ccccc2s1	i	4.6%	?	-0.5%	29.1µM*	?
CC(=O)Nc1ccc2nc3c(=O)n(C)c(=O)n(C)c3nc2c1	i	2.7%	i	8.3%	-28.7%	?
SMILES	KB-3-1 cytotox	HT1080 IDH1KD tx	KB-V1 cytotox	HT1080-NT tox	DT40 TDP1 CPT	TDP1 cell noCPT
CCCCNC(=O)c1nc(C2CCN(S(=O)(=O)c3c(OC)cccc3OC)CC2)oc1-c1ccccc1	i	-7.2%	?	-9.1%	11.6µM*	9.2µM*
COc1ccc(C2CC(=O)c3cc(-c4nc(-c5ccc(Cl)cc5)c(C)s4)c(=O)[nH]c3C2)cc1 (configuration not stated)	i	.	i	.	?	1.84µM*
O=C(Cn1nnc(-c2ccc(CN3CCOCC3)cc2)n1)N(c1ccccc1)c1ccccc1	i	-0.2%	?	-3.3%	18.4µM*	20.6µM*
COC(=O)c1c(S(N)(=O)=O)c2ccccc2n1C	i	-4.1%	i	-1.5%	8.0%	-25.2%
COc1ccc(OC)c2sc(N(CCN(C)C)C(=O)/C=C/c3cccs3)nc12	?	16.4µM*	?	18.4µM*	?	?
COc1ccc(C2CC(=O)c3c([nH]c(C(=O)OCCOc4ccccc4)c3C)C2)cc1OC (configuration not stated)	i	.	i	.	?	?
O=C(COC(=O)Cc1c[nH]c2ccccc12)Nc1cccc(Br)c1	i	-2.2%	i	3.9%	-20.3%	?
COc1cc(OC)c2nc(-c3cc4c(c(OC)c3)OCCN(C(=O)C(C)c3n[nH]c(=O)c5ccccc35)C4)cc(C)c2c1 (configuration not stated)	.	.	.	.	18.2%[9.04 µM]	-14.6%
